From PubChem BioAssay
Active and inactive are the calls of the source.

Tests used:
[1] = system: Plasmodium falciparum Sir2 (PF13_0152, Sir2A); experiment: Plasmodium falciparum Sir2A binding compounds – biochemical, small-molecule microarray, 635 nm fluorescence, primary screen (AID 1098); conditions: fluorescence 635 nm, higher = more signal;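 further: score merges spot fluorescence intensity with its signal-to-noise ratio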
[2] = probe aDKK1 binding to arrayed compounds – biochemical, biotinylated probe, 635/667 nm fluorescence, primary screen (AID 1099); conditions: small-molecule microarray, higher = more signal;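 further: score merges 667nm spot fluorescence with signal to noise across triplicate slides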
[3] = probe aCHRDL2 binding to arrayed compounds – biochemical, biotinylated probe, 635/667 nm fluorescence, primary screen (AID 1100); conditions: small-molecule microarray, higher = more signal
[4] = change in splice reporter luminescence, either direction, cell-based, HEK293, spliceosome inhibition project, primary screen (AID 1101); conditions: HEK293 splicing luciferase reporter, 24 h, higher = more signal, called active from +8 up or from −8 down;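 further: HEK293 cells carrying a splicing-competent luciferase reporter gene; test concentration not given here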
[5] = target: Fibroblast growth factor 10 (Homo sapiens) (UniProt O15520); experiment: compounds binding fibroblast growth factor 10 – biochemical, small-molecule microarray, 635 nm fluorescence, primary screen (AID 1102); conditions: FGF10 binding, fluorescence 635 nm, higher = more signal
[6] = system: glycogen synthase kinase-3 (GSK3A per assay name; protocol says GSK3B); experiment: compounds binding glycogen synthase kinase-3 – biochemical, small-molecule microarray, 635 nm fluorescence, GSK3A, primary screen (AID 1103); conditions: fluorescence 635 nm, higher = more signal; further: the record names both GSK3A and GSK3B
[7] = target: Epidermal growth factor receptor (Homo sapiens) (UniProt P00533); experiment: compounds binding epidermal growth factor receptor – biochemical, small-molecule microarray, 635 nm fluorescence, primary screen (AID 1104); conditions: EGFR binding, higher = more signal;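 further: score merges 667 nm emission intensity with spot signal to noise over triplicate slides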
[8] = target: Follistatin-related protein 3 (Homo sapiens) (UniProt O95633); experiment: compounds binding follistatin-related protein 3 – biochemical, small-molecule microarray, 635 nm fluorescence, primary screen (AID 1105); conditions: FSTL3 binding, higher = more signal;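 further: score merges emission near 667 nm and signal to noise per printed spot across three slides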
[9] = target: Dickkopf-related protein 1 (Homo sapiens) (UniProt O94907); experiment: small molecules binding DKK1 protein – biochemical, small-molecule microarray, 635 nm fluorescence scan, primary screen (AID 1106); conditions: higher = more signal;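 further: score merges emission near 667 nm with signal to noise over three replicate slides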
[10] = system: Inhibin beta A chain (activin A); experiment: small molecules binding activin A – biochemical, small-molecule microarray, 635 nm fluorescence scan, primary screen (AID 1107); conditions: INHBA, higher = more signal;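 further: mouse activin A protein probed at 4.33 µg/mL on printed slides; score merges bound-protein fluorescence near 667 nm with spot signal-to-noise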
[11] = system: Human papillomavirus type 1a protein E7 (residues 44-93); experiment: small molecules binding HPV E7 44-93 – biochemical, small-molecule microarray, residues 44-93, 635 nm fluorescence, primary screen (AID 1108); conditions: fluorescence 635 nm, higher = more signal;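 further: E7 fragment applied at 1 µg/mL in TBST for 1 h at 4 C; score combines spot fluorescence with its signal to noise ratio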
[12] = hepatitis C replication reporter changes, two-sided – Huh7 cells, luciferase reporter, HCV replication inhibitor project, primary screen (AID 1109); conditions: Huh7 HCV replicon luciferase reporter, 48 h; higher = more signal;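 further: huh7 hepatoma cells harbouring a luciferase neomycin HCV replicon reporter; luciferase luminescence as measure of HCV replicon replication; test concentration not given here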
[13] = target: Left-right determination factor 2 (Homo sapiens) (UniProt O00292); experiment: small molecules binding LEFTY2 protein – biochemical, small-molecule microarray, 635 nm fluorescence scan, primary screen (AID 1110); conditions: higher = more signal
[14] = target: Calmodulin-1 (Homo sapiens) (UniProt P0DP23); experiment: small molecules binding calmodulin-1 with EGTA – biochemical, small-molecule microarray, Cy5-labelled CALM1, profiling panel (AID 1111); conditions: Cy5-CALM1 binding fluorescence, higher = more signal;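 further: labelled calmodulin applied in Tris saline Tween buffer holding calcium plus EGTA and DTT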
[15] = target: Calmodulin-1 (Homo sapiens) (UniProt P0DP23); experiment: small molecules binding Ca-loaded calmodulin-1 – biochemical, small-molecule microarray, Cy5-labelled CALM1, plus calcium, artefact control for SMM control-protein annotation, profiling panel (AID 1112); conditions: Cy5-CALM1 binding fluorescence, higher = more signal;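 further: score merges spot fluorescence with signal to noise from triplicate slides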
[16] = probe aWnt5a binding to arrayed compounds – biochemical, biotinylated probe, 635/667 nm fluorescence, primary screen (AID 1113); conditions: small-molecule microarray, higher = more signal;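 further: score merges 667 nm fluorescence intensity with signal-to-noise per printed feature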
[17] = probe aShh binding to arrayed compounds – biochemical, biotinylated probe, 635/667 nm fluorescence, primary screen (AID 1114); conditions: small-molecule microarray, higher = more signal;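 further: probe is biotin-labelled aShh protein from a stem cell growth factor screen; measures binding of labelled protein to compounds printed on the slide; score merges feature fluorescence at 667 nm with signal-to-noise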
[18] = probe aNog binding to arrayed compounds – biochemical, biotinylated probe, 635/667 nm fluorescence, primary screen (AID 1115); conditions: small-molecule microarray, higher = more signal;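 further: probe is biotinylated aNog protein used at 0.15 µg/mL for 1 h at 4 C; z-score combines 667 nm fluorescence of each spot with its signal to noise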
[19] = target: Torsin-1A-interacting protein 1 (Homo sapiens) (UniProt Q5JTV8); experiment: compound microarray binding of lysate hLAP1 – cell lysate, small-molecule microarray, COS7 lysate, 635/667 nm fluorescence, primary screen (AID 1116); conditions: 635 nm fluorescence, higher = more signal
[20] = target: Alpha-bungarotoxin (Bungarus multicinctus) (UniProt P60615); experiment: compounds binding labelled alpha-BTX control protein – biochemical, small-molecule microarray, Alexa647 label, 635/667 nm fluorescence, artefact control for SMM control protein annotation, profiling panel (AID 1117); conditions: alpha-BTX-A647 binding fluorescence, higher = more signal
Alpha-bungarotoxin (Bungarus multicinctus), sequence (P60615 whole entry, looked up): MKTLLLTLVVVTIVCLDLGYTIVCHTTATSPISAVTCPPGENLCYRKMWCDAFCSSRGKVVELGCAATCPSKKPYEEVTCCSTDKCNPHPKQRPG

Torsin-1A-interacting protein 1 (Homo sapiens), sequence (Q5JTV8 whole entry, looked up): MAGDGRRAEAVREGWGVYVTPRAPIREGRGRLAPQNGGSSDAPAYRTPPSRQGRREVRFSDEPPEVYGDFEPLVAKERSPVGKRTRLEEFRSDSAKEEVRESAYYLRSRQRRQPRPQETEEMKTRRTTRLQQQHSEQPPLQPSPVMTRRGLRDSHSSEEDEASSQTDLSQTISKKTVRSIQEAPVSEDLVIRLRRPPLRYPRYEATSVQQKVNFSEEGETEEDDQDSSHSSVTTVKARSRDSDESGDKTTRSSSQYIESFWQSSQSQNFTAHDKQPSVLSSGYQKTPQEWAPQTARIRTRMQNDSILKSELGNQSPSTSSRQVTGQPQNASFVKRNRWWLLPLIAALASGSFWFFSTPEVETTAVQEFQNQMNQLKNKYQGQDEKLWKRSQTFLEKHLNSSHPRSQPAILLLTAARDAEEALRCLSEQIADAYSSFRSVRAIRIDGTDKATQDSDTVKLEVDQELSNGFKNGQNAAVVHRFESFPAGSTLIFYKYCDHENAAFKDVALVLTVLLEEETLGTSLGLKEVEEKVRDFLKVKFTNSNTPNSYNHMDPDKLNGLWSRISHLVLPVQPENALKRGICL
Follistatin-related protein 3 (Homo sapiens), sequence (O95633 whole entry, looked up): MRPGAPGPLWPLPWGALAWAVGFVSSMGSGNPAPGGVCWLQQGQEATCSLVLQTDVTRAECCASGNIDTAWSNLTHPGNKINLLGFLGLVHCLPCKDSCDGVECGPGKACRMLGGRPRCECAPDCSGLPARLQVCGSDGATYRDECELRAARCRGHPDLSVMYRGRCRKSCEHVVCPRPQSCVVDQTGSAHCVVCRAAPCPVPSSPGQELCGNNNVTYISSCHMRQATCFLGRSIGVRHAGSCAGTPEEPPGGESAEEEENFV
Dickkopf-related protein 1 (Homo sapiens), sequence (O94907 whole entry, looked up): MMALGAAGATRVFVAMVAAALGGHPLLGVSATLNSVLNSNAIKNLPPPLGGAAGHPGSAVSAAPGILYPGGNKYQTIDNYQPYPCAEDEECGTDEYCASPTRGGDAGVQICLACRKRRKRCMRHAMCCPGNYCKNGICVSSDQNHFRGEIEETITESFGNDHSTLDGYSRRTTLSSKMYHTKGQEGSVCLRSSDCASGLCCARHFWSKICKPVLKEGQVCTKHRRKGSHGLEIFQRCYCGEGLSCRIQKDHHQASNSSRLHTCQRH
Epidermal growth factor receptor (Homo sapiens), sequence (P00533 whole entry, looked up): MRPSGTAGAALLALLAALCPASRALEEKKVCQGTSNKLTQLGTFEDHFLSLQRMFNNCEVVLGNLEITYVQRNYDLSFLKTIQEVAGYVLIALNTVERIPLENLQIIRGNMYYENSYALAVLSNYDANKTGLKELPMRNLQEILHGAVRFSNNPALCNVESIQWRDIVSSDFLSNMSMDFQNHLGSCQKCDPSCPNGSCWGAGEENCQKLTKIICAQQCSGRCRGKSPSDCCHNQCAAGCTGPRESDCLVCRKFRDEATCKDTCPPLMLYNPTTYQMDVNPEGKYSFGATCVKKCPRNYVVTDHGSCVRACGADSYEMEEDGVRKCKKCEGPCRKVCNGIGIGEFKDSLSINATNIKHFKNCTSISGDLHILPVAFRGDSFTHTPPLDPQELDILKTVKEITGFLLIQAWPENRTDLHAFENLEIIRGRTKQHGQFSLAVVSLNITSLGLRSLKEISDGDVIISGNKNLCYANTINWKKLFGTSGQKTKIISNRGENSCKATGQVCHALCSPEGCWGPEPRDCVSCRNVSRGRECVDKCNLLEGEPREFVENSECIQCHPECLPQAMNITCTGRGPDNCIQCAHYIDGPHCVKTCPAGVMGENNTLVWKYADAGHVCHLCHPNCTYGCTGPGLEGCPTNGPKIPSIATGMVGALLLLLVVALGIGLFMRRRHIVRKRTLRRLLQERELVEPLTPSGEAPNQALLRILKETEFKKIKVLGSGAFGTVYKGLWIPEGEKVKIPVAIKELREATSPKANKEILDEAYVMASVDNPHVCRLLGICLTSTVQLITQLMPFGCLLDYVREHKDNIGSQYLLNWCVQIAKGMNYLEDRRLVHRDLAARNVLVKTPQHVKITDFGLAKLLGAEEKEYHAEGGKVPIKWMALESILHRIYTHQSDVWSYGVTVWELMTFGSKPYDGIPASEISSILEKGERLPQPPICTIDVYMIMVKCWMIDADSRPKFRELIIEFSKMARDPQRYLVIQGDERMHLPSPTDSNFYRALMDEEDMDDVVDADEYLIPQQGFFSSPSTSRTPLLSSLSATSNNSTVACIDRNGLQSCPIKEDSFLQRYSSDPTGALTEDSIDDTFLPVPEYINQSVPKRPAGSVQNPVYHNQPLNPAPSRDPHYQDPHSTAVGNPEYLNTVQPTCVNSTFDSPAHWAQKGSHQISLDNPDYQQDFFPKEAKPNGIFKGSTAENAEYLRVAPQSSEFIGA
Fibroblast growth factor 10 (Homo sapiens), sequence (O15520 whole entry, looked up): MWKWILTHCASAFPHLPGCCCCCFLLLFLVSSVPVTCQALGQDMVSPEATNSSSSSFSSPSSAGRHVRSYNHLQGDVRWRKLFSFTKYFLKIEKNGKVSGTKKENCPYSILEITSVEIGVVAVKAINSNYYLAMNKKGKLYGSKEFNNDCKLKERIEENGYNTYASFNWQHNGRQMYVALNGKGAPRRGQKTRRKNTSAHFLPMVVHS
Left-right determination factor 2 (Homo sapiens), sequence (O00292 whole entry, looked up): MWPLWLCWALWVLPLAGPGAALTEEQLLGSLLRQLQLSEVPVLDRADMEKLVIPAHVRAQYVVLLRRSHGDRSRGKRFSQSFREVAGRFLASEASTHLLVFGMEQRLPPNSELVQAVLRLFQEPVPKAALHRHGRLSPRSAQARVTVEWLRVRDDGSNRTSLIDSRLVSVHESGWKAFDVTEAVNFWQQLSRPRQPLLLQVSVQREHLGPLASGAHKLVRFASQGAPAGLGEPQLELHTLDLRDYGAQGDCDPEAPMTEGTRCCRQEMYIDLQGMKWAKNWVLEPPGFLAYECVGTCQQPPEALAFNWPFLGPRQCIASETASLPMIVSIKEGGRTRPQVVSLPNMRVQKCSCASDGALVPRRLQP

SMILES	composite z-score [1]	composite z-score [2]	composite z-score [3]	z-score [4]	composite z-score [5]	composite z-score [6]	composite z-score [7]	composite z-score [8]	composite z-score [9]	composite z-score [10]	composite z-score [11]	z-score [12]	composite z-score [13]	composite z-score [14]	composite z-score [15]	composite z-score [16]	composite z-score [17]	composite z-score [18]	composite z-score [19]	composite z-score [20]
CCCCC(=O)N(Cc1ccccc1F)[C@@H]1CC(C(=O)NCCO)=C[C@H](Oc2c(I)cc(CO)cc2OC)[C@H]1O	1.09	-0.22	-0.327	-0.0457 (inactive)	1.46	1.34	0.91	1.13	1.96	0.535	1.42	-1.06	1.29	3.17	1.4	0.0004	0.123	-0.083	0.994	1.79
Cc1ccc([C@H]2C(C(=O)O)=C[C@@H](C(C)C)N2S(=O)(=O)c2ccc(C)cc2)cc1	0.853	0.309	0.68	-0.349 (inactive)	0.265	0.914	-0.206	-0.103	-0.329	0.479	1.39	0.58	-0.448	0.995	0.237	0.0597	-0.0769	0.129	0.984	0.11
C=CC[C@@]1(C(=O)OC)N=C(c2ccc(OCCCO)cc2)O[C@@H]1c1ccccc1CN=[N+]=[N-]	1.55	-0.0877	0.892	-1.54 (inactive)	-0.216	-0.215	-0.328	0.201	-0.231	1.15	1.14	-2.02	-0.0045	-0.517	-0.896	-0.144	-0.0553	-0.24	0.798	0.389
[N-]=[N+]=Nc1ccccc1C[C@]1(C(=O)N2CCCCC2)N=C(c2ccc(OCCCO)cc2)O[C@H]1c1ccccc1N=[N+]=[N-]	1.42	0.0941	1.18	-0.103 (inactive)	1.4	0.743	-0.0207	0.611	-0.235	1.25	0.903	-2.5	-0.0089	1.46	0.605	0.2	0.294	1.87	1.21	0.703
COCCOC(=O)N1C(=O)[C@@]2(c3cc(C#CCC(C(=O)OC)C(=O)OC)ccc31)[C@H](c1ccccc1OCCO)N1[C@H](c3ccccc3)[C@H](c3ccccc3)OC(=O)[C@H]1[C@@H]2C(=O)Nc1nc2ccccc2s1	1.46	0.514	0.641	-1.04 (inactive)	1.33	1.14	0.692	1.4	0.785	1.1	0.678	-1.11	0.691	1.29	0.522	-0.0134	-0.0146	0.185	1.99	2.06
[N-]=[N+]=NCc1ccccc1[C@@H]1OC(c2ccc(OCCCO)cc2)=N[C@]1(Cc1ccccc1)C(=O)O	1.03	0.175	0.917	-0.013 (inactive)	0.661	0.294	-0.321	-0.086	-0.617	1.2	1.38	-0.297	-0.252	1.14	0.518	-0.0479	0.0711	-0.419	0.767	0.865
CS(=O)(=O)CCOC(=O)C1=CC(c2ccc(CO)cc2)=CC(c2cccs2)N(Cc2cccc(OC(F)(F)F)c2)C=C1C(=O)OCCS(C)(=O)=O (stereo not given)	0.472	0.15	0.211	-0.164 (inactive)	1.02	0.88	0.084	0.919	0.353	1.33	0.869	-2.19	0.192	1.75	0.707	0.0044	-0.102	-0.475	0.796	0.904
O=c1cccc(-c2ccc3ccccc3c2)o1	-0.271	0.216	0.591	-0.823 (inactive)	-0.0487	-0.964	0.0697	-0.0172	-0.139	1.15	-0.0853	0.0929	-0.135	-0.545	0.03	-0.184	-0.136	-0.219	0.407	0.687
CC1CC/C=C\[C@H]2OC34C=CCN(Cn5nnc6ccccc65)C(=O)[C@H]3N(CCCO)C(=O)[C@@H]4C2C(=O)O1 (stereo not given in full)	1.14	-0.12	0.763	-0.538 (inactive)	-1.04	-1.31	-0.991	-0.97	-1.6	0.767	-0.311	-0.486	-1.28	-0.484	0.25	-0.228	0.0121	-0.201	0.479	-0.744
COc1ccc([Si](C)(C)[C@H]2[C@H](CC(=O)N3CCC[C@H]3CO)O[C@@]3(C(=O)N(c4ccccc4)c4ccccc43)[C@@H]2C)cc1	1.28	-0.344	-0.28	-1.82 (inactive)	-0.174	-0.828	0.138	0.051	0.487	0.581	-0.542	-1.12	0.301	-0.363	-0.366	-0.156	-0.13	-0.1	0.429	0.0488
CCOC(=O)C1=C[C@@H](C(C)(C)C)N(S(=O)(=O)c2ccc(C)cc2)[C@H]1c1ccc(Cl)c(Cl)c1	1.1	0.665	0.827	0.425 (inactive)	0.733	1.3	0.481	0.924	0.023	0.326	1.34	-0.501	0.595	1.46	0.122	-0.154	0.213	0.863	0.735	1.35
[N-]=[N+]=NCc1ccccc1C[C@]1(C(N)=O)N=C(c2ccc(OCCCO)cc2)O[C@H]1c1ccccc1N=[N+]=[N-]	0.573	0.911	1.16	-0.288 (inactive)	0.617	1	-0.236	0.416	-0.322	1.45	1.4	-0.507	0.308	1.18	0.596	0.193	0.232	1.08	1.71	1.24
COCCCNC(=O)[C@@]1(Cc2ccccc2I)c2ccccc2C(=O)N(Cc2ccccc2)[C@H]1c1ccc(CO)cc1	-0.67	-0.113	0.394	-0.356 (inactive)	-1.25	-1.43	-2.16	-1.56	-1.41	-1.59	0.609	-1.38	-2.53	-0.387	0.239	-0.232	-0.0146	0.0327	0.258	-1.4
O=C1C2C=CC(C(O)C3CC=CCC3)N(n3cnnc3)C2C(=O)N1Cc1ccccc1 (stereo not given)	0.213	-0.3	0.348	0.276 (inactive)	-0.644	-0.406	-1.64	-1	-0.746	0.672	-0.318	-0.151	-0.49	-0.292	-0.92	-0.154	0.0684	0.336	0.752	0.365
C[N+](C)(C)CCCC[C@@H]1NC(=O)[C@H]2C[C@@H](C(=O)O)[C@@H](c3cccc(OCCO)c3)N2C1=O	2.08	2.39	1.38	-0.246 (inactive)	1.4	1.36	1.17	1.41	1.3	1.47	1.47	-0.774	0.968	2.16	0.618	1.18	2.34	2.84	3.37	3.77
CCCC[C@H]1OB(O)C[C@H]2C1=C(C)Cn1c(=O)n(-c3ccccc3)c(=O)n12	0.161	-0.291	-0.67	-0.293 (inactive)	0.49	0.37	0.512	0.662	0.779	0.255	0.422	-0.759	0.648	-0.305	-0.406	-0.215	-0.0035	-0.426	0.363	-0.149
COCCn1c(C(=O)N2CCCC2)cc2c1C[C@H]1CN(C(=O)c3ccccc3)[C@@](Cc3ccc(OC)cc3)(C(=O)OC)[C@@H]21	0.994	1.41	1.44	-1.82 (inactive)	0.344	0.194	-0.224	0.682	-0.223	1.06	0.279	-1.62	-0.464	2.67	1.33	0.0365	0.21	-0.401	3.21	0.626
CCOC(=O)C=Cc1cccc(OC)c1O	-0.0095	-0.349	0.165	-1.98 (inactive)	-0.96	-0.073	-1.71	-0.631	-1.77	-0.4	-0.0381	1.61	-1.23	0.155	-0.551	-0.122	-0.212	-0.344	-0.0817	0.254
C=CC[C@]1(C(=O)NCCN2CCOCC2)N=C(c2ccc(OCCCO)cc2)O[C@H]1c1ccccc1N=[N+]=[N-]	0.529	1.22	1.31	-0.448 (inactive)	1.08	0.287	0.327	1.05	0.283	1.6	1.01	-0.44	0.26	1.34	-0.0083	0.048	-0.155	1.39	1.36	1.3
CCOC(=O)N1C(c2ccc(OCCCO)cc2)=NC(C(=O)OC)N1C(=O)OCC (stereo not given)	0.587	-0.164	0.0258	-0.641 (inactive)	0.909	1.28	0.431	1.39	0.471	-0.298	1.38	-3.72	0.537	1.25	0.127	-0.0685	-0.279	0.0036	0.935	0.439
COc1cc(CO)cc(I)c1O[C@H]1C=C(C(=O)NCCO)C[C@@H](N(CCc2cccc(F)c2)C(=O)CCC2CCCC2)[C@@H]1O	1.1	0.0556	0.252	-1.37 (inactive)	1.54	1.01	-0.261	0.716	0.897	0.733	1.43	-4.65	0.195	2.15	2.16	0.277	0.0952	-0.144	2.99	-0.242
